The supplement of paper PMC8728848
The entries come from a sample that favours the strongest signals as a whole.

How the values were obtained:
Assay in all cases: glycan array binding signal (z-score within array); higher = stronger binding
Conditions in all cases: glycan notation: IUPAC condensed, linker removed
[1] = biological target: Fuc(a1-2)Gal(b1-3)[Fuc(a1-4)]GlcNAc
Method in brief: (§1)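 Columns mapping to the same glycan were averaged after glycan names were converted to IUPAC-condensed notation. The data come from 3228 arrays in the Consortium for Functional Glycomics database, limited to those with an available protein sequence. Binding is reported as a within-array Z-score averaged across arrays of one protein sequence and across linkers.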

[2] = biological target: Fuc(a1-2)Gal(b1-4)GlcNAc(b1-2)[Fuc(a1-2)Gal(b1-4)GlcNAc(b1-4)]Man(a1-3)[Fuc(a1-2)Gal(b1-4)GlcNAc(b1-2)Man(a1-6)]Man(b1-4)GlcNAc(b1-4)GlcNAc
Method in brief: as §1

[3] = biological target: Fuc(a1-2)Gal(b1-4)GlcNAc(b1-3)GalNAc
Method in brief: as §1

[4] = biological target: Fuc(a1-2)Gal(b1-4)GlcNAc(b1-3)[Fuc(a1-3)[Gal(b1-4)]GlcNAc(b1-6)]Gal(b1-4)Glc
Method in brief: as §1

[5] = biological target: Fuc(a1-2)Gal(b1-4)[Fuc(a1-3)]GlcNAc(b1-2)[Fuc(a1-2)Gal(b1-4)[Fuc(a1-3)]GlcNAc(b1-4)]Man(a1-3)[Fuc(a1-2)Gal(b1-4)[Fuc(a1-3)]GlcNAc(b1-2)Man(a1-6)]Man(b1-4)GlcNAc(b1-4)GlcNAc
Method in brief: as §1

[6] = biological target: Fuc(a1-2)Gal6S(b1-4)Glc
Method in brief: as §1

[7] = biological target: Fuc(a1-2)[Gal(a1-3)]Gal(b1-4)GlcNAc(b1-2)Man(a1-3)[Fuc(a1-2)[Gal(a1-3)]Gal(b1-4)GlcNAc(b1-2)Man(a1-6)]Man(b1-4)GlcNAc(b1-4)GlcNAc
Method in brief: as §1

[8] = biological target: Fuc(a1-2)[Gal(a1-3)]Gal(b1-4)GlcNAc(b1-6)GalNAc
Method in brief: as §1

[9] = biological target: Fuc(a1-3)[Gal(b1-4)]GlcNAc(b1-2)Man(a1-3)[Fuc(a1-3)[Gal(b1-4)]GlcNAc(b1-2)Man(a1-6)]Man(b1-4)GlcNAc(b1-4)[Fuc(a1-6)]GlcNAc
Method in brief: as §1

[10] = biological target: Fuc(a1-3)[Gal3S(b1-4)]Glc
Method in brief: as §1

[11] = biological target: Gal(a1-3)Gal(b1-3)GlcNAc(b1-2)Man(a1-3)[Gal(a1-3)Gal(b1-3)GlcNAc(b1-2)Man(a1-6)]Man(b1-4)GlcNAc(b1-4)GlcNAc
Method in brief: as §1

[12] = biological target: Gal(a1-3)Gal(b1-3)GlcNAc(b1-6)GalNAc
Method in brief: as §1

[13] = biological target: Gal(a1-3)Gal(b1-4)GlcNAc
Method in brief: as §1

[14] = biological target: Gal(b1-3)GlcNAc(b1-2)Man(a1-3)[Gal(b1-3)GlcNAc(b1-2)Man(a1-6)]Man(b1-4)GlcNAc(b1-4)GlcNAc
Method in brief: as §1

[15] = biological target: Gal(b1-3)GlcNAc(b1-3)Gal(b1-4)GlcNAc(b1-3)Gal(b1-4)GlcNAc(b1-2)[Gal(b1-3)GlcNAc(b1-3)Gal(b1-4)GlcNAc(b1-3)Gal(b1-4)GlcNAc(b1-6)]Man(a1-6)[Gal(b1-3)GlcNAc(b1-3)Gal(b1-4)GlcNAc(b1-3)Gal(b1-4)GlcNAc(b1-2)Man(a1-3)]Man(b1-4)GlcNAc(b1-4)[Fuc(a1-6)]GlcNAc
Method in brief: as §1

[16] = biological target: Gal(b1-3)[Fuc(a1-4)]GlcNAc(b1-6)GalNAc
Method in brief: as §1

[17] = biological target: Gal(b1-4)GlcNAc(b1-2)Man(a1-3)Man(b1-4)GlcNAc(b1-4)GlcNAc
Method in brief: as §1

[18] = biological target: Gal(b1-4)GlcNAc(b1-2)Man(a1-6)[Man(a1-3)]Man(b1-4)GlcNAc(b1-4)GlcNAc
Method in brief: as §1

[19] = biological target: Gal(b1-4)GlcNAc(b1-2)[Gal(b1-4)GlcNAc(b1-4)]Man(a1-3)[GlcNAc(b1-4)][Gal(b1-4)GlcNAc(b1-2)Man(a1-6)]Man(b1-4)GlcNAc(b1-4)GlcNAc
Method in brief: as §1

[20] = biological target: Gal(b1-4)GlcNAc(b1-2)[Gal(b1-4)GlcNAc(b1-6)]Man(a1-6)[Gal(b1-4)GlcNAc(b1-2)Man(a1-3)]Man(b1-4)GlcNAc(b1-4)GlcNAc
Method in brief: as §1

[21] = biological target: Gal(b1-4)GlcNAc(b1-3)Gal(b1-4)GlcNAc(b1-3)Gal(b1-4)GlcNAc
Method in brief: as §1

[22] = biological target: Gal(b1-4)GlcNAc(b1-3)Gal(b1-4)GlcNAc(b1-3)Gal(b1-4)GlcNAc(b1-3)Gal(b1-4)GlcNAc(b1-2)Man(a1-3)[Gal(b1-4)GlcNAc(b1-3)Gal(b1-4)GlcNAc(b1-3)Gal(b1-4)GlcNAc(b1-3)Gal(b1-4)GlcNAc(b1-2)Man(a1-6)]Man(b1-4)GlcNAc(b1-4)[Fuc(a1-6)]GlcNAc
Method in brief: as §1

[23] = biological target: Gal(b1-4)GlcNAc(b1-3)Gal(b1-4)GlcNAc(b1-3)Gal(b1-4)GlcNAc(b1-3)Gal(b1-4)GlcNAc(b1-3)Gal(b1-4)GlcNAc(b1-2)Man(a1-3)[Gal(b1-4)GlcNAc(b1-3)Gal(b1-4)GlcNAc(b1-3)Gal(b1-4)GlcNAc(b1-3)Gal(b1-4)GlcNAc(b1-3)Gal(b1-4)GlcNAc(b1-2)Man(a1-6)]Man(b1-4)GlcNAc(b1-4)GlcNAc
Method in brief: as §1

[24] = biological target: Gal(b1-4)GlcNAc(b1-6)[Gal(b1-4)GlcNAc(b1-3)]GalNAc
Method in brief: as §1

[25] = biological target: Gal3S(b1-4)[Fuc(a1-3)]GlcNAc6S
Method in brief: as §1

[26] = biological target: GalNAc3S(b1-4)GlcNAc3S
Method in brief: as §1

[27] = biological target: GalNAc4S6S(b1-4)GlcNAc
Method in brief: as §1

[28] = biological target: Glc(a1-4)Glc
Method in brief: as §1

[29] = biological target: GlcA(b1-3)Gal
Method in brief: as §1

[30] = biological target: GlcNAc(a1-4)Gal(b1-4)GlcNAc(b1-3)Gal(b1-4)Glc
Method in brief: as §1

[31] = biological target: GlcNAc(b1-2)[GlcNAc(b1-4)]Man(a1-3)[GlcNAc(b1-4)][GlcNAc(b1-2)[GlcNAc(b1-6)]Man(a1-6)]Man(b1-4)GlcNAc(b1-4)[Fuc(a1-6)]GlcNAc
Method in brief: as §1

[32] = biological target: GlcNAc(b1-2)[GlcNAc(b1-6)]Man(a1-6)[GlcNAc(b1-2)Man(a1-3)]Man(b1-4)GlcNAc(b1-4)[Fuc(a1-6)]GlcNAc
Method in brief: as §1

[33] = biological target: GlcNAc(b1-3)Gal(b1-4)GlcNAc(b1-3)Gal(b1-4)GlcNAc(b1-3)Gal(b1-4)GlcNAc(b1-3)Gal(b1-4)GlcNAc(b1-2)Man(a1-3)[GlcNAc(b1-3)Gal(b1-4)GlcNAc(b1-3)Gal(b1-4)GlcNAc(b1-3)Gal(b1-4)GlcNAc(b1-3)Gal(b1-4)GlcNAc(b1-2)Man(a1-6)]Man(b1-4)GlcNAc(b1-4)GlcNAc
Method in brief: as §1

[34] = biological target: GlcNAc(b1-6)Gal(b1-4)GlcNAc
Method in brief: as §1

[35] = biological target: Kdn(a2-3)Gal(b1-3)GalNAc
Method in brief: as §1

[36] = biological target: MurNAc(b1-4)GlcNAc
Method in brief: as §1

[37] = biological target: Neu5Ac(a2-3)Gal(b1-3)[GlcNAc(b1-6)]GalNAc
Method in brief: as §1

[38] = biological target: Neu5Ac(a2-3)Gal(b1-4)GlcNAc(b1-2)[Neu5Ac(a2-3)Gal(b1-4)GlcNAc(b1-4)]Man(a1-3)[GlcNAc(b1-4)][Neu5Ac(a2-3)Gal(b1-4)GlcNAc(b1-2)[Neu5Ac(a2-3)Gal(b1-4)GlcNAc(b1-6)]Man(a1-6)]Man(b1-4)GlcNAc(b1-4)GlcNAc
Method in brief: as §1

[39] = biological target: Neu5Ac(a2-3)Gal(b1-4)GlcNAc(b1-2)[Neu5Ac(a2-3)Gal(b1-4)GlcNAc(b1-6)]Man(a1-6)[Neu5Ac(a2-3)Gal(b1-4)GlcNAc(b1-2)Man(a1-3)][GlcNAc(b1-4)]Man(b1-4)GlcNAc(b1-4)GlcNAc
Method in brief: as §1

[40] = biological target: Neu5Ac(a2-6)Gal(b1-4)GlcNAc(b1-2)Man
Method in brief: as §1

[41] = biological target: Neu5Ac(a2-6)Gal(b1-4)GlcNAc(b1-2)Man(a1-3)[GlcNAc(b1-4)][Neu5Ac(a2-6)Gal(b1-4)GlcNAc(b1-2)Man(a1-6)]Man(b1-4)GlcNAc(b1-4)GlcNAc
Method in brief: as §1

[42] = biological target: Neu5Ac(a2-6)Gal(b1-4)GlcNAc(b1-2)Man(a1-3)[Man(a1-6)]Man(b1-4)GlcNAc(b1-4)GlcNAc
Method in brief: as §1

[43] = biological target: Neu5Ac(a2-6)Gal(b1-4)GlcNAc(b1-2)Man(a1-3)[Neu5Ac(a2-6)Gal(b1-4)GlcNAc(b1-2)Man(a1-6)]Man(b1-4)GlcNAc(b1-4)GlcNAc
Method in brief: as §1

[44] = biological target: Neu5Ac(a2-6)Gal(b1-4)GlcNAc(b1-2)Man(a1-6)Man(b1-4)GlcNAc(b1-4)GlcNAc
Method in brief: as §1

[45] = biological target: Neu5Ac(a2-6)Gal(b1-4)GlcNAc(b1-2)Man(a1-6)[Man(a1-3)]Man(b1-4)GlcNAc(b1-4)GlcNAc
Method in brief: as §1

[46] = biological target: Neu5Ac(a2-6)Gal(b1-4)GlcNAc(b1-3)Gal(b1-4)GlcNAc(b1-3)[Neu5Ac(a2-6)Gal(b1-4)GlcNAc(b1-3)Gal(b1-4)GlcNAc(b1-6)]GalNAc
Method in brief: as §1

[47] = biological target: Neu5Ac(a2-8)Neu5Ac(a2-3)Gal(b1-3)GalNAc(b1-4)[Neu5Ac(a2-3)]Gal(b1-4)Glc
Method in brief: as §1

B1: his-Lectin-24A (Drosophila melanogaster) (protein)
chain: MFRLSVLVLNLLLVSHEFSAGTAKIEIQPLPALCNGYCFPTLKPVMEYVAIHQDKWNTCTEILANEARKDQIQLNIQLDALKADVSNIKASQLSKDEKLDRMEREQFAMHESLETINRYLTVKLDRTKLQLEAIKNTMDYMKAQMDGYFSAINGVQCLQPGFEKIGDRYFYIEEDVELNWLDAQAKCRRMGGHLASIKTKQEFDAIVEKLDDSKSYFLGVNENTKTGDFVSAASGKSCLYHEWGPGEPHHNNDQERCVSILRKLMHVGNCTYEKRFICQYGI
[1]
  glycan array binding signal (z-score): -0.536
[2]
  glycan array binding signal (z-score): 2.61
[3]
  glycan array binding signal (z-score): -0.522
[4]
  glycan array binding signal (z-score): 2.69
[5]
  glycan array binding signal (z-score): -0.328
[6]
  glycan array binding signal (z-score): -0.34
[7]
  glycan array binding signal (z-score): 2.02
[8]
  glycan array binding signal (z-score): 0.328
[9]
  glycan array binding signal (z-score): 0.275
[10]
  glycan array binding signal (z-score): -1.19
[11]
  glycan array binding signal (z-score): 2.35
[12]
  glycan array binding signal (z-score): -0.445
[13]
  glycan array binding signal (z-score): 0.285
[14]
  glycan array binding signal (z-score): 1.74
[15]
  glycan array binding signal (z-score): 1.49
[16]
  glycan array binding signal (z-score): 2.34
[17]
  glycan array binding signal (z-score): 0.019
[18]
  glycan array binding signal (z-score): 2.68
[19]
  glycan array binding signal (z-score): -1.25
[20]
  glycan array binding signal (z-score): -0.553
[21]
  glycan array binding signal (z-score): -0.79
[22]
  glycan array binding signal (z-score): 3.44
[23]
  glycan array binding signal (z-score): 4.07
[24]
  glycan array binding signal (z-score): 0.403
[25]
  glycan array binding signal (z-score): 0.382
[26]
  glycan array binding signal (z-score): 3.3
[27]
  glycan array binding signal (z-score): 6.71
[28]
  glycan array binding signal (z-score): -0.592
[29]
  glycan array binding signal (z-score): 0.317
[30]
  glycan array binding signal (z-score): 2.7
[31]
  glycan array binding signal (z-score): 2.05
[32]
  glycan array binding signal (z-score): 1.69
[33]
  glycan array binding signal (z-score): 0.615
[34]
  glycan array binding signal (z-score): 0.608
[35]
  glycan array binding signal (z-score): 0.552
[36]
  glycan array binding signal (z-score): -0.281
[37]
  glycan array binding signal (z-score): -0.036
[38]
  glycan array binding signal (z-score): 2.26
[39]
  glycan array binding signal (z-score): -0.362
[40]
  glycan array binding signal (z-score): -0.44
[41]
  glycan array binding signal (z-score): -1.2
[42]
  glycan array binding signal (z-score): -0.737
[43]
  glycan array binding signal (z-score): 0.078
[44]
  glycan array binding signal (z-score): 1.27
[45]
  glycan array binding signal (z-score): 1.07
[46]
  glycan array binding signal (z-score): 0.118
[47]
  glycan array binding signal (z-score): 2.87
